Results published in PubChem BioAssay (NCI).
Compounds without any hit were thinned out: in the full panel of roughly 83,000, 20% have a hit.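 Single-concentration screen, 48 h exposure, 96-well plates. Endpoint: percent growth. Below 10 = active.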 Values without a mark were called inactive. Activity calls are given as the source filed them.

Key:
Experiment in all cases: NCI-60 one-dose screen, 48 h (100 = growth as untreated, 0 = no growth, -100 = all killed)
Details in all cases: 10 µM unless noted
NCI-H23 lung = test system: NCI-H23 lung
NCI-H226 lung = test system: NCI-H226 lung
NCI-H322M lung = test system: NCI-H322M lung
HOP-62 NSCLC = test system: HOP-62 NSCLC
NCI-H460 lung = test system: NCI-H460 lung
HOP-92 NSCLC = test system: HOP-92 NSCLC
NCI-H522 lung = test system: NCI-H522 lung
A549/ATCC NSCLC = test system: A549/ATCC NSCLC
786-0 renal = test system: 786-0 renal
COLO 205 colon = test system: COLO 205 colon
DU-145 prostate = test system: DU-145 prostate
K-562 leukemia = test system: K-562 leukemia
MALME-3M melanoma = test system: MALME-3M melanoma
MDA-MB-231 breast = test system: MDA-MB-231 breast
RXF 393 renal = test system: RXF 393 renal
SF-268 CNS = test system: SF-268 CNS
SF-295 CNS = test system: SF-295 CNS
SF-539 CNS = test system: SF-539 CNS
UACC-257 melanoma = test system: UACC-257 melanoma
M14 melanoma = test system: M14 melanoma

| SMILES | growth (NCI-H23 lung) | growth (NCI-H226 lung) | growth (NCI-H322M lung) | growth (HOP-62 NSCLC) | growth (NCI-H460 lung) | growth (HOP-92 NSCLC) | growth (NCI-H522 lung) | growth (A549/ATCC NSCLC) | growth (786-0 renal) | growth (COLO 205 colon) | growth (DU-145 prostate) | growth (K-562 leukemia) | growth (MALME-3M melanoma) | growth (MDA-MB-231 breast) | growth (RXF 393 renal) | growth (SF-268 CNS) | growth (SF-295 CNS) | growth (SF-539 CNS) | growth (UACC-257 melanoma) | growth (M14 melanoma) |
| --- | --- | --- | --- | --- | --- | --- | --- | --- | --- | --- | --- | --- | --- | --- | --- | --- | --- | --- | --- | --- |
| COc1cc2oc(-c3cccc(C(=O)Nc4ccc(Cl)cc4)c3)cc(=O)c2c(O)c1OC | 72.6% | 66.4% | 58.4% | 0.268% (active) | 20.5% | 10.5% | 60.4% | 47.5% | 38.7% | 74% | 62.9% | 69.4% | 68.4% | 55.8% | 41.3% | 28.6% | 52% | 55% | 83.2% | 69.8% |
| Oc1ccc(C(c2ccc(O)cc2)c2ccc(Br)cn2)cc1 | -18.2% (active) | -14% (active) | -27.3% (active) | 77.5% | 107% | -0.572% (active) | 42.6% | 37.3% | 89.7% | 1.1% (active) | 47.4% | 73.5% | 99.3% | 83% | -22% (active) | 104% | -17.1% (active) | 84.9% | 91.3% | 78.8% |
| CCCC/C=N/NC(=S)NCc1ccccc1 | 103% | 98.6% | 105% | 82.1% | 101% | 93.6% | 94.6% | 97.9% | 102% | 100% | 106% | 91.7% | 97% | 98.8% | 106% | 102% | 102% | 94% | 91.2% | 87.4% |
| Cc1c(C(=O)NCCC(=O)NO)sc2ncnc(Nc3ccc(NC(=O)Nc4cccc(C(F)(F)F)c4)cc3)c12 | 100% | 97.9% | 104% | 102% | 99.4% | 115% | 94.4% | 104% | 116% | 113% | 105% | 104% | 112% | 105% | 104% | 93.4% | 91.8% | 79% | 108% | 107% |
| NC(=NCCCOc1ccc(F)cc1)Nc1ccc(Cl)cc1 | 46% | 65.7% | 60.1% | 46.6% | 84.2% | 60.7% | 76.5% | 53% | 71.4% | -69.6% (active) | 25% | 64.7% | 54.6% | 53.7% | 73.6% | 49.9% | 47.5% | 59.7% | 13.4% | 52.7% |
| Cc1ccc(-n2c3c(c(-c4ccccc4)c2-c2ccccc2)C2=NCCN2C=N3)cc1 | 84.2% | 72% | 96.6% | 97.6% | 90.9% | 87% | 80.2% | 93.7% | 95% | 101% | 95% | 64.2% | 97.9% | 80.5% | 101% | 96.2% | 99.2% | 95.4% | 104% | 95.7% |
| c1ccc2cc(Cn3c(-c4cccc5ccccc45)[n+](Cc4ccc5ccccc5c4)c4c5ccccc5c5ccccc5c43)ccc2c1 | -60.8% (active) | -66% (active) | -25% (active) | -85.1% (active) | -71.7% (active) | -52.3% (active) | -64.2% (active) | -71.7% (active) | -70% (active) | -84.9% (active) | -96.5% (active) | -35.2% (active) | -82.6% (active) | -72.9% (active) | -90.6% (active) | -38.2% (active) | -83.9% (active) | -92.5% (active) | -67.2% (active) | -63.5% (active) |
